Drawing on PubChem BioAssay AID651744 (Broad Institute, 2012), this text covers inhibition for 64 compounds.

Hit rate of the full screen: of about 5,600 compounds, about 3,100 (55%) were called active. About 3% were inconclusive and are not listed. The set was probably picked from earlier hits. Only a sample is shown. A number with no mark means an inactive call.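 Rule for the calls: active = mean loss of cell viability signal at or above a set limit, and enough replicates individually reaching it; inconclusive = meets only the mean limit or only the replicate share; inactive = meets neither condition.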

The nature of the assay: NIH/3T3 fibroblast cytotoxicity, confirmation, cytotoxicity control, cell-based, cherry-pick, single point, set 2 (AID 651744).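 Note: 0% = median of neutral control wells and 100% = median of positive control wells.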 As to conditions: NIH/3T3 viability, CellTiter-Glo ATP luminescence, 90 h; at 24.9 µM; hits give high values.
Consider `O=C(CN1CCOCC1)N1CCCCN2[C@@H](CO)[C@H](c3ccc(-c4ccccc4)cc3)[C@@H]2C1`, for which the inhibition was 6.88%.
In the case of `C[C@H](CO)N1C[C@H](C)[C@@H](CN(C)S(=O)(=O)c2ccccc2F)Oc2ncc(C#Cc3ccccc3F)cc2C1=O`, the inhibition was 46.5% (active).
The value for `O=C(c1cccc(F)c1)N1CCCCN2[C@H](CO)[C@H](c3ccc(-c4ccncc4)cc3)[C@H]2C1` was -0.739%.
For the compound `OC[C@@H]1[C@H](c2ccc(C#CC3(O)CCCC3)cc2)[C@H]2CN(Cc3cncnc3)CCCCN12`, the inhibition is 16.8%.
In the case of `C[C@@H]1CCCCO[C@@H](CN(C)Cc2ccc3c(c2)OCO3)[C@@H](C)CN([C@@H](C)CO)C(=O)c2cc(NC(=O)Nc3ccccc3)ccc2O1`, the inhibition is 16%.
For `COc1ccc(NC(=O)Nc2ccc3c(c2)C(=O)N([C@H](C)CO)C[C@H](C)[C@H](CN(C)S(=O)(=O)c2ccc(Cl)cc2)OCCCC[C@H](C)O3)cc1`, the inhibition is 3.56%.
In the case of `C[C@@H]1CCCCO[C@H](CN(C)Cc2ccc(C(F)(F)F)cc2)[C@H](C)CN([C@H](C)CO)C(=O)c2cc(NC(=O)Nc3ccc(F)cc3)ccc2O1`, the inhibition is -19.7%.
The value for `O=C(C1CC1)N1CCCCN2[C@H](CO)[C@H](c3ccc(-c4cccc(F)c4)cc3)[C@H]2C1` was 56.9% (active); that for `O=C(Nc1cc(Cl)cc(Cl)c1)N[C@H]1CC[C@@H](CCNS(=O)(=O)c2cccc(F)c2)O[C@H]1CO` was 57.3% (active).
As to `C[C@@H]1CN([C@H](C)CO)C(=O)Cc2cc(NC(=O)Cc3ccccc3)ccc2O[C@H]1CN(C)Cc1ccc(Oc2ccccc2)cc1`, the inhibition was 83.1% (active).
As to `COc1ccccc1-c1ccc2c(c1)O[C@H](CN(C)S(=O)(=O)c1ccc(C)cc1)[C@@H](C)CN([C@H](C)CO)S2(=O)=O`, the inhibition was 31.1% (active).
As for `O=C(C1CCC1)N1CCCCN2[C@H](CO)[C@H](c3ccc(-c4ccncc4)cc3)[C@@H]2C1`, the inhibition is -9.25%.
In the case of `C[C@@H]1CN([C@@H](C)CO)S(=O)(=O)c2ccc(C#Cc3ccc(F)cc3)cc2O[C@H]1CN(C)S(C)(=O)=O`, the inhibition was 64.1% (active).
`CCCC#Cc1ccc([C@H]2[C@H](CO)N3CCCCN(C(=O)c4ccc5c(c4)OCO5)C[C@@H]23)cc1`: the inhibition is 85.9% (active).
Then `C[C@H]1CN([C@@H](C)CO)S(=O)(=O)c2ccc(C3=CCCC3)cc2O[C@@H]1CN(C)Cc1ccccc1`, with 103% (active); and `C[C@@H]1CN([C@@H](C)CO)S(=O)(=O)c2ccc(C#Cc3ccccc3)cc2O[C@@H]1CN(C)C(=O)Nc1ccccc1`, with 49.1% (active).
`C[C@@H]1CN([C@H](C)CO)C(=O)c2cc(NS(=O)(=O)c3cccs3)ccc2O[C@@H](C)CCCCO[C@@H]1CN(C)S(=O)(=O)c1ccc(Cl)cc1`: the inhibition was 2.36%.
The value for `C[C@@H]1CN([C@H](C)CO)S(=O)(=O)c2ccc(C#Cc3ccncc3)cc2O[C@@H]1CN(C)S(=O)(=O)c1ccc(F)cc1` was 27.4% (active); that for `C[C@@H]1CN([C@H](C)CO)C(=O)c2cccc(NC(=O)c3ccc(-c4nccs4)cc3)c2O[C@@H]1CN(C)C(=O)Nc1ccc(C(F)(F)F)cc1` was 44% (active).
The value for `CN1C(=O)c2cc(NC(=O)c3cnccn3)ccc2OC[C@@H]2O[C@H](CC(=O)N[C@@H]3CCN(Cc4ccccc4)C3)CC[C@@H]21` was -11.4%; that for `C[C@@H]1CN([C@H](C)CO)C(=O)c2cccc(NC(=O)NC3CCCCC3)c2O[C@H]1CN(C)Cc1ccc(C(F)(F)F)cc1` was 106% (active); that for `C[C@H](CO)N1C[C@H](C)[C@@H](CN(C)Cc2ccncc2)Oc2cc(Br)ccc2S1(=O)=O` was 51.2% (active).
With `C[C@@H]1CN([C@H](C)CO)C(=O)c2cc(NC(=O)Nc3ccc(F)cc3)ccc2O[C@@H](C)CCCCO[C@@H]1CN(C)CC1CCCCC1`, the inhibition was 102% (active).
For the compound `O=C(c1cnccn1)N1CC[C@@H]2[C@H](CO)Nc3ccc(-c4cccc(F)c4)cc3[C@@H]21`, the inhibition was 42.7% (active).
Then `O=C(c1ccccc1F)N1C[C@H]2[C@@H](c3ccccc31)[C@@H](CO)N2C(=O)c1ccc(F)cc1`, with 9.61%.
Regarding `OC[C@@H]1[C@H](c2ccc(C#Cc3ccccc3)cc2)[C@@H]2CN(Cc3cncnc3)CCCCN12`, the inhibition was 104% (active).
For `CCC(=O)N1CC[C@@H]2[C@@H](CO)N(C)c3ccc(-c4ccc(F)cc4)cc3[C@@H]21`, the inhibition was 12.2%.
Take `CCCC#Cc1ccc([C@@H]2[C@@H](C#N)N(C(=O)C3CCCC3)[C@@H]2CO)cc1`: the inhibition is 23.7%.
For the compound `CC(C)CC#Cc1ccc2c(c1)O[C@H](CN(C)C(=O)C1CC1)[C@@H](C)CN([C@@H](C)CO)S2(=O)=O`, the inhibition was 34.8% (active).
`C[C@@H]1CCCCO[C@H](CN(C)S(=O)(=O)c2cccs2)[C@H](C)CN([C@H](C)CO)C(=O)c2cc(NS(=O)(=O)c3ccc(F)cc3)ccc2O1`: the inhibition is -27.9%.
With `C[C@H]1CN([C@@H](C)CO)S(=O)(=O)c2ccc(C#CCN(C)C)cc2O[C@@H]1CN(C)Cc1ccc(F)cc1`, the inhibition was 105% (active).
The value for `CN(C)C(=O)c1ccc(-c2ccc([C@H]3[C@@H](CO)N4CCCCN(CC5CC5)C[C@H]34)cc2)cc1` was -3.83%; that for `Cc1ccc(S(=O)(=O)N(C)C[C@H]2OCCCC[C@H](C)Oc3ccc(NC(=O)Cc4ccccc4)cc3C(=O)N([C@@H](C)CO)C[C@@H]2C)cc1` was -4.04%; that for `N#Cc1cccc(-c2ccc([C@H]3[C@H](CO)N4CCCCN(C(=O)Nc5cccc(F)c5)C[C@@H]34)cc2)c1` was 105% (active).
As to `CCCN(C)C[C@@H]1Oc2cc(C#Cc3ccc(F)cc3)ccc2S(=O)(=O)N([C@H](C)CO)C[C@H]1C`, the inhibition is 105% (active).
Turning to `C[C@H]1CN([C@@H](C)CO)C(=O)c2cccc(NS(=O)(=O)c3cn(C)cn3)c2O[C@@H]1CN(C)CC1CCCCC1`, the inhibition is 0.698%.
Take `Cc1noc(C)c1S(=O)(=O)Nc1ccc2c(c1)C(=O)N([C@@H](C)CO)C[C@H](C)[C@@H](CN(C)C(=O)Nc1cccc3ccccc13)OCCCC[C@H](C)O2`: the inhibition is 13.2%.
Then `CC(C)CC#Cc1ccc2c(c1)O[C@H](CN(C)Cc1ccncc1)[C@H](C)CN([C@H](C)CO)S2(=O)=O`, with 104% (active).
Take `C[C@@H]1CN([C@@H](C)CO)C(=O)CCCn2cc(nn2)CO[C@@H]1CN(C)S(=O)(=O)c1ccccc1F`: the inhibition was -3.5%.
The value for `CCC(=O)N1CCCCN2[C@H](C1)[C@@H](c1ccc(-c3ccc(F)cc3)cc1)[C@@H]2CO` was 48.8% (active).
`C[C@@H]1CCCCO[C@H](CN(C)C(=O)NC2CCCCC2)[C@H](C)CN([C@H](C)CO)C(=O)c2cc(NS(=O)(=O)c3ccc(Cl)cc3)ccc2O1`: the inhibition is -1.41%.
As to `COc1ccc(CN(C)C[C@H]2Oc3ccc(NS(=O)(=O)c4ccc(Cl)cc4)cc3CC(=O)N([C@@H](C)CO)C[C@H]2C)cc1`, the inhibition is 36.9% (active).
The value for `C[C@@H]1CN([C@@H](C)CO)S(=O)(=O)c2ccc(C#CCC3CCCC3)cc2O[C@H]1CN(C)C(=O)CC1CC1` was 104% (active).
For the compound `C[C@@H]1CN([C@H](C)CO)S(=O)(=O)c2ccc(C#C[C@@H](C)O)cc2O[C@@H]1CN(C)Cc1ccc(-c2ccccc2)cc1`, the inhibition was 105% (active).
As for `C[C@@H]1CN([C@@H](C)CO)S(=O)(=O)c2ccc(-c3ccncc3)cc2O[C@@H]1CN(C)C(=O)Nc1ccc(F)cc1`, the inhibition was 21.8%.
Consider `COc1ccc(C#Cc2cnc3c(c2)C(=O)N([C@@H](C)CO)C[C@H](C)[C@@H](CN(C)C(C)=O)O3)cc1`, for which the inhibition is 45.4% (active).
Turning to `C[C@@H]1CCCCO[C@H](CN(C)Cc2ccccc2)[C@@H](C)CN([C@@H](C)CO)C(=O)c2cc(NC(=O)Nc3ccc(F)cc3)ccc2O1`, the inhibition was 103% (active).
As for `N#C[C@@H]1[C@@H](c2ccccc2)[C@@H](CO)N1C(=O)Cc1ccccc1`, the inhibition was 17%.
Take `C[C@H](CO)N1C[C@H](C)[C@@H](CN(C)C(=O)C2CCCCC2)Oc2cc(-c3ccccc3)ccc2S1(=O)=O`: the inhibition is 33.8% (active).
As to `Cc1ccccc1S(=O)(=O)N1CC[C@H]2[C@H](CO)Nc3ccc(-c4cccc(F)c4)cc3[C@H]21`, the inhibition is 105% (active).
Consider `O=S(=O)(c1ccccc1)N1CC[C@@H]2[C@@H](CO)Nc3ccc(C#Cc4cccc(F)c4)cc3[C@@H]21`, for which the inhibition was 52.5% (active).
Take `C[C@H](CO)N1C[C@H](C)[C@H](CN(C)C(=O)Nc2ccc3c(c2)OCO3)Oc2ncc(C#Cc3cccc(F)c3)cc2C1=O`: the inhibition was 103% (active).
`C[C@@H]1CCCCO[C@@H](CN(C)S(=O)(=O)c2ccc(Cl)cc2)[C@H](C)CN([C@@H](C)CO)C(=O)c2cc(NC(=O)Cc3ccccc3)ccc2O1`: the inhibition was 12.4%.
Take `O=C(c1ccccn1)N1CC[C@@H]2[C@H]1c1cc(-c3ccccc3)ccc1N[C@@H]2CO`: the inhibition was 7.5%.
As to `C[C@@H]1CN([C@@H](C)CO)S(=O)(=O)c2ccc(/C=C/c3ccccc3)cc2O[C@H]1CN(C)Cc1ccccc1`, the inhibition was 72.5% (active).
For the compound `O=C(Cc1ccccc1)N1CC[C@H]2[C@H](CO)Nc3ccc(-c4ccccc4F)cc3[C@H]21`, the inhibition is 48.1% (active).
The value for `C/C=C/c1ccc([C@H]2[C@H]3CN(S(=O)(=O)c4ccccc4)CCCCN3[C@H]2CO)cc1` was 87.7% (active); that for `CNC[C@H]1OCCCC[C@@H](C)Oc2ccc(NS(C)(=O)=O)cc2C(=O)N([C@H](C)CO)C[C@H]1C` was -29.3%; that for `O=S(=O)(Cc1ccccc1)N1CCCCN2[C@@H](CO)[C@@H](c3ccc(-c4ccc(F)cc4)cc3)[C@@H]2C1` was 105% (active).
On to `C[C@@H]1CN([C@H](C)CO)C(=O)c2cc(C#Cc3ccccn3)cnc2O[C@H]1CN(C)Cc1ccccc1`, for which the inhibition is -11.5%.
With `C[C@@H]1CCCCO[C@@H](CN(C)C(=O)Nc2ccc(F)cc2)[C@H](C)CN([C@H](C)CO)C(=O)c2cc(NC(=O)Nc3cccc4ccccc34)ccc2O1`, the inhibition was -7.66%.
Turning to `O=S(=O)(Cc1ccccc1)N1CCCCN2[C@@H](CO)[C@H](c3ccc(-c4cccnc4)cc3)[C@@H]2C1`, the inhibition was -12.4%.
The value for `O=C(Nc1ccc(Cl)cc1)N[C@@H]1CC[C@@H](CCNC(=O)c2ccccc2F)O[C@H]1CO` was 4.33%.
With `C[C@H]1CCCCO[C@H](CN(C)Cc2ccccc2)[C@@H](C)CN([C@@H](C)CO)C(=O)c2cc(NC(=O)NC3CCCCC3)ccc2O1`, the inhibition was 102% (active).
